The supplement of paper PMC10338343
± gives the standard deviation. Over roughly 6,200 sequences, “pre-steady-state target cleavage rate” has its median near 0.29; the highest 2% begin near 2. Many of the other results were omitted from the sample, so the highest values are more common in it than they were.

tested on: MIWI (PIWIL1) piRISC loaded with piRNA #1 (30 nt); assay: pre-steady-state target cleavage rate (min^-1); MIWI and MILI are mouse PIWI proteins and EfPiwi is from a freshwater sponge; tags in brackets are library labels; higher = faster piRNA-guided slicing of the target; settings: guide: piRNA #1 5'p-UGAGGUAGUAGGUUGUAUAGUAUCCAGAGG; auxiliary factor: 500 nM mouse GTSF1
Procedure: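 Cleave-'n-Seq: a library of target RNAs (target site embedded in constant flanks, ACAGCATTCCGCGTTAGTGATATCCG... 5' flank; DNA-blocked outside the site) at 0.1 nM was incubated with 1 nM active mouse MILI or MIWI piRISC (synthetic 5'-monophosphorylated piRNA guide) with or without 500 nM mouse GTSF1 at 33 °C for 1 min to 16 h. Uncleaved targets were sequenced and normalised to non-target controls, and the pooled three trials were fitted to a burst-and-steady-state model to give the pre-steady-state cleavage rate (min^-1; k3 is constrained to at most 1e-4). Sequence is the target site only; target names encode pairing extent (gX:gY) and contiguous / 1-mismatch / 2-mismatch / bulge geometry. Fits with R² ≤ 0 are excluded.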

Sequence	pre-steady-state target cleavage rate
GGAGACCUAUGAUAUGUACCUACUAACUCA	< 0.0001
CCUUCUGGAUACUAUACAACCUACUACCUCA	2.22 ± 0.12
CCUCAGGAUACUAUACAACCUACUAGCUCA	1.13 ± 0.056
CCUCUGGAUACUAUACUACCUACAACCUCA	1.08 ± 0.098
GGAGACGAUACUAUACAACCUAGAUCCUCA	0.113 ± 0.015
GCUCUGGUUACUAUACAACCUACUACCUCA	2.1 ± 0.12
GAUCUGGAUACUAUACAACCUACUACCUCA	1.91 ± 0.097
GCUCUGCAUACUAUACAACCUACAACCUCA	1.37 ± 0.12
GCUCUGGAUACUAUACAACCUCCUACCUCA	1.2 ± 0.052
CCGCUGGAUACUAUACAACCUACUACCUCA	1.88 ± 0.094
GGAGUCGGAUACUAUACAACCUACUACCUCA	1.45 ± 0.091
GCUCUGGAUAAUAUACAACCUACUACCUCA	2.07 ± 0.13
GGACUGGAUUCUAUACAACCUACUACCUCA	1.63 ± 0.11
GGAGACCAUACUAUACAACCUACUUCCUCA	0.666 ± 0.054
GGUCUGGAAUACUAUACAACCUACUACCUCA	1.83 ± 0.11
CCUCUGGAUACGAUACAACCUACUACCUCA	2.07 ± 0.11
GGAGACGAUUCUAUACAACCUACUACGUCA	0.92 ± 0.069
GGUCUGGAAACUAUACAACCUACUACCACA	0.461 ± 0.05
GCUCUGCAUUCUAUACAACCUACUACCUCA	1.65 ± 0.11
GCCCUGGAUACUAUACAACCUACUACCUCA	2.17 ± 0.12
CCUCUGGAUAGUAUACAACCUACUUCCUCA	0.21 ± 0.034
GGAGACGAUACUAUACAACCUACUACGUGA	0.348 ± 0.054
GGAGACGAUUCAAUACAACCUACUACCUCA	0.502 ± 0.063
CCUCUGGAUACUAUACAACCUACUAUCUCA	1.09 ± 0.076
GGAGUGAUACUAUACAACCUACUACCUCA	1.77 ± 0.11

Sequence	pre-steady-state target cleavage rate
GCUCAGGAUACUAUACAACCUACUACCUGA	0.681 ± 0.042
GGAGACCUUACUAUACAACCUACUACCCCA	0.956 ± 0.086
GCUCUGGAUAUUAUACAACCUACUACCUCA	2.06 ± 0.11
GGAGACCUAACUAUACAACCUACUACCCCA	0.867 ± 0.099
GGAGACCUUACUAUACAACCUACUACCUGA	0.777 ± 0.077
GGAGUGCAUACUAUACUACCUACUACCUCA	1.13 ± 0.092
CCUCUGGAUACUAUACAACCUACUUCCUCA	0.668 ± 0.053
GCUCUGGAUACUAUACAACCUACUACUUCA	2.26 ± 0.14
CCUCAGGAUACUAUUCAACCUACUACCUCA	2.22 ± 0.14
GGAGACCUUACAAUACAAGCUACUACCUCA	0.258 ± 0.035
CCUCUGGAUACUAUACAACCACUACCUCA	0.033 ± 0.0096
GCUGUGGAUACUAUACAACCUACUACCUGA	0.776 ± 0.18
GCUGUGCAUACUAUACAACCUACUACCUCA	1.91 ± 0.12
GCUCUGGAUACUAUGCAACCUACUACCUCA	1.84 ± 0.1
GCUCUGGAUACUAUACCAACCUACUACCUCA	0.392 ± 0.075
GCUCUGGAUACUAUACAACCUACCUACCUCA	1.63 ± 0.091
GGAGUGGAUACUAUCAACCUACUACCUCA	1.58 ± 0.11
GCUCAGGAUACUAAACAACCUACUACCUCA	1.95 ± 0.12
GGACUGGAUACUAUACAACCUCCUACCUCA	0.801 ± 0.052
GGAGAGGUUACUAAACAACCUACUACCUCA	1.21 ± 0.08
GGUCUGGAUACUAUACUACCUACAACCUCA	0.456 ± 0.054
GCUCUGGAUACUAUACAACCUACUACCUCA [g2:g29:cont:t1A]	1.89 ± 0.1
GGUCAGGAUACAAUACAACCUACUACCUCA	1.69 ± 0.1
GCUCUGCGAUACUAUACAACCUACUACCUCA	2.02 ± 0.12
CCUCUGGAUACUAUACAAACUACUACCUCA	1.27 ± 0.047

Sequence	pre-steady-state target cleavage rate
GGUCUGCUUACUAUACAACCUACUACCUCA	1.74 ± 0.12
GCUCUGAGAUACUAUACAACCUACUACCUCA	2.07 ± 0.12
CCUCUCGAUACUAAACAACCUACUACCUCA	2.13 ± 0.14
CCUCUGGCUACUAUACAACCUACUACCUCA	2.25 ± 0.11
GCUGCUGGAUACUAUACAACCUACUACCUCA	2.01 ± 0.14
GGAGACCUAACUAUACAACCUAGUUCCUCA	0.0155 ± 0.0059
GCUACUGGAUACUAUACAACCUACUACCUCA	2.14 ± 0.13
GCUCUCGAUACUAUACAACCUUCUACCUCA	0.639 ± 0.034
GCUCUGGAUACUAAACAACCUACAACCUCA	1.23 ± 0.089
CCUCUCGAUACAAUACAACCUACUACCUCA	2.17 ± 0.14
GGAGACCAUACUUACAACCUACUACCUCA	0.269 ± 0.028
GGACUGGAUUCUAUACAACCUACUAGCUCA	0.118 ± 0.022
CCUCUGGUUACUAUACAACCUACAACCUCA	1.28 ± 0.089
CCUCUCGAUACUUUACAACCUACUACCUCA	2.13 ± 0.14
GGAGACGAUAGUAUACUACCUACUACCUCA	0.67 ± 0.071
CCCUCUGGAUACUAUACAACCUACUACCUCA	2.25 ± 0.12
GGAGAGGAAACUAUACAUCCUACUACCUCA	1.19 ± 0.074
GGACUGGAUACUAUACAAGGUACUACCUCA	0.331 ± 0.036
GGAGACCAUACUAAACAACCUACUUCCUCA	0.195 ± 0.024
CUUCUGGAUACUAUACAACCUACUACCUCA	1.99 ± 0.11
GCUCUGGAUACUAUUCAACCUACUACCACA	1.9 ± 0.16
GGUCUGGAUACGAUACAACCUACUACCUCA	1.79 ± 0.11
GCUCCGGAUACUAUACAACCUACUACCUCA	1.81 ± 0.12
GGAGUGGAUACUAUACCAACCUACUACCUCA	0.0192 ± 0.0054
GGAGUGCAUAGUAUACAACCUACUACCUCA	0.659 ± 0.04

Sequence	pre-steady-state target cleavage rate
CCUCUGGAUACUAAACAACCUACAACCUCA	1.48 ± 0.12
GCUCUGGAUACGAUACAACCUACUACCUCA	1.7 ± 0.086
CCUCUGGAUACUAUACAACCUACUACUCA	1.76 ± 0.15
GCUCUCGAUACUAUUCAACCUACUACCUCA	1.86 ± 0.11
GGUCAGCAUACUAUACAACCUACUACCUCA	1.81 ± 0.096
GCUCUGAAUACUAUACAACCUACUACCUCA	1.89 ± 0.12
CCUCUGGAUACUAUACAACCUACUCCUCA	0.105 ± 0.022
GGUCUGGAUAGUAUACAUCCUACUACCUCA	0.741 ± 0.083
GCUCUUGGAUACUAUACAACCUACUACCUCA	2.1 ± 0.1
GCUCUCGAUACUAAACAACCUACUACCUCA	1.81 ± 0.12
GGAGUGGAUACUAUAGAACCUACUACCUCA	1.34 ± 0.076
GGACUGGAUACUAUACAACCUAUUACCUCA	0.86 ± 0.075
CCUCUGGAUACUAUCAACCUACUACCUCA	1.82 ± 0.12
GGUCUCGAUACUAAACAACCUACUACCUCA	1.68 ± 0.12
CGCUCUGGAUACUAUACAACCUACUACCUCA	2.27 ± 0.14
GGACUGGAUACCUAUACAACCUACUACCUCA	1.15 ± 0.095
CCUCUGAUACUAUACAACCUACUACCUCA	2.11 ± 0.12
GCUCUGCAUACUUUACAACCUACUACCUCA	1.68 ± 0.11
GGAGACCUAUGUAUACAACCUACUACCUGCA	0.0855 ± 0.011
CCUCUGGAUACUAUACAUGGUACUACCUCA	0.0547 ± 0.0094
CACUCUGGAUACUAUACAACCUACUACCUCA	2.09 ± 0.12
GCUCUGGAUACUAUACAACCUACUACCUCCA	2.15 ± 0.14
GGAGACCUAACUUAUACAACCUACUACCUCA	0.23 ± 0.041
GGAGACCUAACUAUACAACCUACUACCAGA	0.385 ± 0.062
GGAGUGGUUACAAUACAACCUACUACCUCA	1.2 ± 0.079

Sequence	pre-steady-state target cleavage rate
GCUCUGGAUACUAUACAACGUACUUCCUCA	0.486 ± 0.045
GGAGACGAUACUAUACAACCUACUACCGUCA	0.443 ± 0.065
GGAGACCUAUCUAUACAACCUACUUCCUGA	0.0338 ± 0.01
GGACUGGUUACUAUACAACCUACUACCUCA	1.65 ± 0.13
GGUCUGGAAACUAUUCAACCUACUACCUCA	1.58 ± 0.096
CCUCUGGAUACUAUACAACCUACUACUUCA	2.32 ± 0.16
CCUCGGGAUACUAUACAACCUACUACCUCA	2.3 ± 0.16
GGAGACCUAUCUUUACAACCUACUACCACA	0.129 ± 0.03
GGUGUGCAUACUAUACAACCUACUACCUCA	1.73 ± 0.1
CCUCUAGAUACUAUACAACCUACUACCUCA	2.2 ± 0.13
GGAGAGAGAUACUAUACAACCUACUACCUCA	2.02 ± 0.12
GCUCUGGUUACUAUUCAACCUACUACCUCA	1.88 ± 0.12
GGUCUGGAAACUAUACAACCAACUACCUCA	0.138 ± 0.015
GCUCUGGAAUACUAUACAACCUACUACCUCA	1.92 ± 0.1
GGAGACGAUACAAUUCAACCUACUACCUCA	0.664 ± 0.073
GGAGACCUAUCUAUACAACCUACUACCUUA	0.905 ± 0.069
GGAGAGUGAUACUAUACAACCUACUACCUCA	2.1 ± 0.15
GGACUGGCAUACUAUACAACCUACUACCUCA	1.68 ± 0.12
GCACUGGAUUCUAUACAACCUACUACCUCA	1.85 ± 0.096
GGAGUUGAUACUAUACAACCUACUACCUCA	1.97 ± 0.13
CCUCUGCAUACUAUUCAACCUACUACCUCA	2.21 ± 0.14
GCUCUCGAUUCUAUACAACCUACUACCUCA	2.09 ± 0.12
CCUCUGGAUACUAUACAACCUACUACCUAA	1.9 ± 0.1
CCUCUCGAUUCUAUACAACCUACUACCUCA	2.25 ± 0.15
GCUCUGGAUACUAUACAACCUACUACUCUCA	2.07 ± 0.12

Sequence	pre-steady-state target cleavage rate
CCUCUGGAUACUAUACAACCUAACUACCUCA	0.0333 ± 0.0068
GGAGACCAAACUAUACAACCUAGUACCUCA	0.226 ± 0.033
CCUCUGAGAUACUAUACAACCUACUACCUCA	0.572 ± 0.056
GGAGACCUAUCUAUACAACCUACUACCUGA	0.516 ± 0.057
GGUCUGGAUUCUAAACAACCUACUACCUCA	1.23 ± 0.071
GCUCUCGAUACUAUACAACCUACAACCUCA	1.01 ± 0.078
GGAGACCAUACUAUUCAACCUACUACCACA	1.05 ± 0.078
CCUCAGGAUACAAUACAACCUACUACCUCA	2.01 ± 0.12
GGAGUGGUUUCUAUACAACCUACUACCUCA	1.32 ± 0.081
GCUCUGGAUACUAUACUACCUACAACCUCA	0.938 ± 0.086
GGUCUCGAUACUAUUCAACCUACUACCUCA	1.86 ± 0.12
GGAGUGGAUACUACACAACCUACUACCUCA	1.71 ± 0.097
GGAGUGGAUACUAUCACAACCUACUACCUCA	1.49 ± 0.12
GGUCUGGAUACUAUACAACGUUCUACCUCA	0.117 ± 0.014
GGUCUGGAUACUAUACAACUUACUACCUCA	0.481 ± 0.028
GCUCUCCAUACUAUACAACCUACUACCUCA	2.13 ± 0.13
GGUCAUGGAUACUAUACAACCUACUACCUCA	1.85 ± 0.11
GGACUCCAUACUAUACAACCUACUACCUCA	1.67 ± 0.11
GGAGACCUUACUAUUCAACCUAGUACCUCA	0.395 ± 0.04
CCUUGGAUACUAUACAACCUACUACCUCA	2.26 ± 0.14
GCUCUGGAUACCUAUACAACCUACUACCUCA	1.06 ± 0.08
